Screen size: about 53,000 sequences; about 3,700 (7%) were called active.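 The calls were made as follows: active = gene knockdowns whose robust z-score for IL-1 alpha signal is at least 2 or at most -2, so actives lie on both sides; inactive = the rest.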 Shown is part of a subset that was picked to be rich in actives.
Assay: Components of the Cytosolic LPS Sensing Pathway: Gene Identification via Genome-wide siRNA Screen;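 also: robust z of the log signal after scaling to non-targeting control siRNA wells of the plate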
Conditions: RAW264.7 macrophages, IL-1a HTRF, actives lie on both sides, screened at 100 nM (by protocol), cells primed 5 h with Pam3CSK4 first
Method in brief: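 Cells (RAW264.7, 1×10^4 per well) were transfected with siRNA at 100 nM and cultured 48h at 37 degrees C. Pam3CSK4 was added for 5 hours; LipidA transfection followed for 24 hour. IL-1a was then measured by HTRF.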

z-score, active:
GGUCUUGCUGAUCAACAACTT against Adgrb2 2.53, GGUAAAAUCACUUCAGAUCTT against Phb 2.23, GGGCAUCACUUGUAAUUAATT against Bcl10 -2.06, GGCUCAAAGGAGGGUAGAGTT against Lcn8 3.18, GGGUUUUUGUCAAAUCUGUTT against Ttc5 -2.24, CGGUGACAUUUGUGAAACUTT against Smn1 -2.05, CCGACACAAGAUGCUCAGUTT against Tmem9 -2.3, CCACUAAUCUUCUUCUACATT against Olfr1311 -2.08, CCUAAGGAAGAUAAACCGGTT against Sh2d7 -2.43, GGAUUUGAUUCCGCCAACGTT against Pon2 -2.03, GGAUUGGCAAGCAGCUAACTT against Dnase2a -2.08, GGUGAGGUAGGUUACUCAGTT against Reps1 -2.16, GCCUGGUUAAGGCAUGAUATT against Gm4884 2.63, GAUUUGAGACCCAGAUCAUTT against Gzmm 2.08, GGAACUUAAGAACUUUCUATT against Calb1 2.3, GGUUGCUCACUCAUUUAACTT against Pa2g4 2.18, GGCAUUGAAUUACUUACAUTT against Slk 2.46, GCCGAGCUCAUCAUCAUGATT against Prss40 2.5, GGAAAGAGGAAAUCUUUAGTT against Furin 2.04, GGCUUUGCUACUUGGGAUATT against Wdr86 3.16, GGCAGUUAUUCAGAAUUGATT against Nfu1 -2.2, GGGCUGAAGAUGACUUCAATT against Topors 5.91

z-score, inactive:
GGGCAGUAAGGACAGUUUUTT against Oaz1 0.406, GCUGUGUAUGUAUUUCAUGTT against Rnf128 0.549, GGCUUAUCAGUCCAUGAAGTT against Dhrs11 -0.601, GCUCAUGUAUGUGAAUUUGTT against Ptx3 -1.25, GGAUUGGAUAUUGAGAAGGTT against Rexo2 -1.72, GGUGAAAACAAUGACUUUGTT against Zbtb44 0.256, GGACAUCGUGCUCUAUCUCTT against Nrarp -1.07, GGAAUCAUCUUCAUUGACCTT against Agpat1 0.0827, GGCAAAGAUAAUAAAGCUATT against Xpo1 -0.967, GGUCAAGAGGGAAAACUUUTT against Ctps 0.0558, GGGCUACUAUUCAUUGAUCTT against 4930550L24Rik 1.94, CCUUUAUGAAUGAACAGGGTT against Cnot7 -0.266, GGAAGUCAAGAUCUCACCUTT against Lrrc25 -0.864, GCUGAUUUCUCAAACAUGATT against Serpinb10 -0.489, GGGAUUGAGAUCCUCAUACTT against Olfr1179 0.125, GGCAGAAACUAAGAAUGAATT against Mx1 -0.292, UGAUGCUAAGACUGAACCATT against Olfr541 -1.14, CCCUAACCUCAUUUCAUGUTT against Vmn1r63 -1.01, GGACCAAGCUGUUAUUAACTT against Dhodh 0.46, CCAGUUAAAAAGGUUCCAATT against Ccdc169 1.46, GGAAUCAGCUAAUGAUUUCTT against Tyw1 0.819, GGAAAUGAGCCAGGAUGGUTT against Cdca4 0.0601, CCUGAAACAUUCAGUGUCUTT against Apool 0.293, GGCUGAUUCAUUUGGGAACTT against Olfr9 0.805, GGGAAGCAUGCAGAACAGCTT against Parg -1.42, GGGAACUCAAAGAAGAGAGTT against Lysmd2 0.515, GGGCGAAGAUACAAGUGACTT against Tnp2 -1.76, GCAUGUUCGCACGUGUCAATT against 5330439B14Rik -1.05, CGCAGCGACCAGCUUUCAATT against Srebf2 0.789, GGAGGAUUCAUGCUUUGUUTT against Morc2b 0.238, GCUCCACAAGAUGUAAAGGTT against Il21 0.11, GGGUUUGGUCUCAUAUAAATT against Samd7 -0.618, CCAUCAACCCAUCAUGUGCTT against Pitpnc1 -1.25, GCUAGAUGCUAUGAAGCGATT against Ap3b1 -0.406, CCUUCUAGUUUGCCUCUGGTT against Olfr877 0.332, GCAUGAUCGUGUUUGUUUATT against Srpk2 0.722, GAUUUAGCUUGGUGAACCGTT against Thoc6 0.754, GCACAUCGAAAAUGCCCUGTT against Cpt1c -0.154, GGAUGUGUUCUAUUCUAUATT against Oprl1 0.134, GCUGGUGCUCUUCACCAUATT against Fbxw17 -0.419, GGCCAUCUAAAAAUAGUAATT against Ccdc171 0.707, GGGUAAGAGUUACAGAAUATT against Serpinb8 -0.0947, CGGUAUAUAGAUCACUUCUTT against Olfr56 0.276, GCAGUUGAUGAUAAUGUGATT against Pot1b -0.0269, GCUUCUUACAGUUUGCCCATT against Vmn1r65 -0.859, GGACUACGAAUACCCAUCGTT against Cck -0.42, GGUCAACGUGUAUGUAUUUTT against Lrat -1.27, GACAGUGCACGAUCUGAUUTT against Pfn3 0.274, CGGCAAAAUUAGCUAUUCATT against Exosc4 0.489, GGGACAACAUUCAAAGGUCTT against Hdgfl1 -0.322, GGAGAUUGGGAUCAAUUAGTT against Sall3 0.576, GGUAGUGAGUACUUUGGAATT against Amy2a5 -1.16, GGCUAAAGUGAGCUCUUCATT against Nob1 -0.947, GCCAUGCCUUAAUCUUGGUTT against Cd300lf 0.0466, GGAGAACACAGGUGGACUUTT against Ppy 0.125, GGGAUUGAGGGAGAUUUUCTT against Tedc2 -0.206, GCCUACACCAGUCCUUUGATT against Baiap2l1 0.509, CGCGAGGUCUUCGAAAGAATT against Siva1 -0.884, GCUUUUGCUACAAGUGUAUTT against Cop1 -0.593, GGAAUGUGUUGAAAUAUGATT against P4ha3 0.0288, GGCGAAAAUUACUCGAAAGTT against Penk 0.941, GGGUCACCCAUUAUUUUAUTT against Phyhip -0.899, CAAUAACACUGGUGCCGACTT against Adam34l 1.73, CCGUUUACCAACCAAGAAUTT against Tnfrsf17 0.0608, GGAUCAAUUGACCACAAACTT against Magi3 0.164, GGCCAGUGGGAAGUGAAGATT against Sec13 0.124, CGGCCUACAACUACCCAACTT against Tekt3 1.02, GGAAAAAGCUCAAAGGCGATT against Gap43 -0.216, CCUGGAGUUAGUUUGACAGTT against Atf4 -0.042, GGUAUUUGUGCCAAUUGCCTT against Ccr6 -0.302, GGAAUGAAACCAAGUAUAATT against Calcb 0.853, GGUUAUAGACAAGAUCGAUTT against Comp 0.536, GGUCUCUCGGACUUUUUCCTT against Adipor1 -0.765, CCUUUGCCUAUGUUUACCATT against Ropn1l 0.851, GGAAAUCUCAGGUGAGGUCTT against Clcc1 -0.127, GCCAAGAGUUUGAUAUAUATT against Plekhg3 1.79, CCCAUUUGAAAUUAGGGUATT against Mief1 0.607, GGUUAUCUUCUUGACAGAATT against Nmur2 1.42, GGCCUACGUGCUAAACAUCTT against Atp1b1 1.77, GGGUUAGGUUGGGAUGGAUTT against Ccnd3 -0.466, GGAGUUUGAAGACUUUUUGTT against Pstpip2 0.24, GGAGAAGAUGUCAUCCAGATT against Zfp467 -0.37, GGACAAAGUCUAGAAACUATT against Lrrc2 0.26, GGUCACCAUCAUCAUCAAUTT against Carmil1 0.484, CCUAAAGGUUCCCAACAGUTT against Serpinb3d -0.517, GGAAAGACCACCAAAUCCCTT against Dpy30 1.48

Reference: PubChem BioAssay AID1508600 (Functional Genomics Laboratory (NCATS/FGL), 2020)
